From PubChem BioAssay
SMARCA2 activ: SMARCA2 function activation, primary screen. MG213 cells, MMTV-luciferase reporter, dexamethasone, overnight. activation, % at 9.1 µM. hit rate 1% among 370,000. AID 652017; in the data active = activation above about 7.8%
HSF1 activator: increases HSF-1 driven luciferase reporter signal | NIH3T3-HGL HSF-1 luciferase reporter, MG132, 8 h; 100% = twice DMSO control signal | activation, % at 9 µM | hit rate 1.7% among 300,000 | AID 504408;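 active = mean replicate activation of at least 50% with a set share of replicates each reaching 50%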
HSF1 inh: HSF1 inhibition | NIH3T3-HGL HSE-luciferase, MG132-induced, luminescence 8 h; stronger effect = lower value | activity change, negative = inhibition, % at 7.5 µM (by protocol) | hit rate 0.77% among 300,000 | AID 2098;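 active = more than half of replicate wells show activity change below -50%, luminescence cut by over half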;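 also: luciferase reports HSF-1 transcriptional activity via heat shock element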
Wnt bcat act: activates Wnt/beta-catenin signaling in a reporter cell assay; hit rate 1.2% among 300,000; activation, % at 9.35 µM; activator, plate reader; in the data active = activation above about 30%, passing the limit was not always enough
esBAF inh: blocks esBAF chromatin remodeling in mouse ES cells; Bmi1-luciferase knock-in reporter, 24 h; 100% = twice the neutral-well signal; reporter increase, % at 12.5 µM; hit rate 2% among 350,000; AID 602393; in the data active = activation above about 40%;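 also: a rise in the Bmi1 reporter signal indicates esBAF inhibition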
MITF act: increases MITF-driven TRPM1 promoter luciferase signal; activation, % at 12.5 µM; hit rate 0.75% among 300,000; SK-MEL-5 TRPM1-promoter luciferase, 24 h; % of positive control, neutral wells = 0;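 active = mean activation of at least 80% with every replicate also reaching 80%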
Each line names hits and unclear results; the compound was inactive in the other large screens. In the library only some 4.3% were active in any assay of this set; here they are far more common.

CCc1ccc(C#CC2=CC(=O)CC(C)(C)C2)cc1	esBAF inh 61.4 (no result: HSF1 activator, HSF1 inh, MITF act)
COc1cc(OC)cc(-c2nnc(Sc3ccc(C=O)cc3[N+](=O)[O-])o2)c1	HSF1 activator 141.8 (no result: SMARCA2 activ, Wnt bcat act, esBAF inh, MITF act)
C[C@@H]1CCCCO[C@@H](CN(C)S(=O)(=O)c2cccs2)[C@@H](C)CN([C@H](C)CO)C(=O)c2cc(NC(=O)CCCN(C)C)ccc2O1	none (no result: SMARCA2 activ, HSF1 activator, HSF1 inh, Wnt bcat act, MITF act)
COCC(=O)Nc1ccc2c(c1)C(=O)N(C)[C@H]1CC[C@@H](CC(=O)OC)O[C@H]1CO2	none (no result: SMARCA2 activ, HSF1 activator, HSF1 inh, Wnt bcat act, MITF act)
Cc1noc(C)c1NC(=O)Nc1ccc2c(c1)CC(=O)N([C@@H](C)CO)C[C@@H](C)[C@@H](CN(C)Cc1ccc(-c3ccccc3)cc1)O2	none (no result: SMARCA2 activ, HSF1 activator, HSF1 inh, Wnt bcat act, MITF act)
CCOc1cc(-c2noc(N)c2C(=O)OC)cc(OCC)c1OCC	none (no result: Wnt bcat act)
CCC(=O)c1ccc(OCc2ccc(C(=O)OC)cc2)cc1	esBAF inh 60.0
C/C(=N\NC(=O)c1cccs1)c1c(O)cc(C)oc1=O	esBAF inh 62.7
Cc1ccccc1Cn1c(=N)n(CC(O)c2ccco2)c2ccccc21 (centres undefined)	none (no result: Wnt bcat act, esBAF inh)
COC(=O)C[C@@H]1CC[C@H]2[C@@H](COC[C@H](O)CN2C(=O)Nc2cccc(F)c2)O1	none (no result: SMARCA2 activ, HSF1 activator, HSF1 inh, Wnt bcat act, MITF act)
C[C@@H]1CN([C@@H](C)CO)S(=O)(=O)c2ccc(C#Cc3ccc(F)cc3)cc2O[C@@H]1CN(C)C(=O)NC1CCCC1	none (no result: SMARCA2 activ, HSF1 activator, HSF1 inh, Wnt bcat act, MITF act)
C/C(=N\NC(=O)c1ccco1)c1ccc(NC(=O)c2cccs2)cc1	Wnt bcat act 39.3 (no result: esBAF inh)
Oc1ccc(C=NNc2nc3ccccc3s2)c(O)c1	none (no result: HSF1 activator, HSF1 inh, esBAF inh)
COc1ccc(OCc2cc(C(=O)NCC3CCOCC3)no2)c(Cl)c1	esBAF inh 55
CN1C(C(=O)Nc2ccc(OC(F)(F)F)cc2)=CC(c2cccs2)=NS1(=O)=O	HSF1 inh -74
COCCCNC(=O)c1c[nH]c2ccc(S(=O)(=O)N3CCc4ccccc43)cc2c1=O	HSF1 activator 51.0 (no result: esBAF inh)
CN1CCN(C(=O)c2cccc(-c3ccc4nccn4c3)c2)CC1	none (no result: HSF1 activator, HSF1 inh, MITF act)
O=C(NC(=S)Nc1ccc(Cl)cn1)c1cccs1	esBAF inh 72
CCOC(=O)C1=C(C)NC(=S)NC1c1ccsc1 (centres undefined)	HSF1 inh -67 (no result: esBAF inh)
c1cncc(-c2nc3ccccc3s2)c1	Wnt bcat act inconclusive, esBAF inh inconclusive, MITF act 85
C[C@@H]1CN([C@@H](C)CO)S(=O)(=O)c2ccc(-c3cccnc3)cc2O[C@H]1CN(C)Cc1cncnc1	none (no result: SMARCA2 activ, HSF1 activator, HSF1 inh, Wnt bcat act, MITF act)
O=C(NCc1ccco1)c1cc(-c2ccco2)on1	none (no result: SMARCA2 activ)
O=C(COC(=O)c1ccc(Br)cc1)NCC1CCCO1 (centres undefined)	none (no result: HSF1 activator, HSF1 inh)
Cc1ccc(S(=O)(=O)NNC(=O)Nc2ccc(Cl)cc2)cc1	SMARCA2 activ 8.8
O=C(N/N=C/c1ccccc1C(=O)O)c1ccc(COc2cccc3cccnc23)cc1	none (no result: esBAF inh)
Cc1sc2nc(C)n(/N=C/c3ccccc3O)c(=O)c2c1C	none (no result: Wnt bcat act)
CCCCC(=O)c1c(O)c2ccccc2oc1=O	esBAF inh 58.5 (no result: Wnt bcat act)
Nc1ccccc1-c1nc2ccccc2s1	HSF1 inh -71, Wnt bcat act 46, esBAF inh inconclusive
CCCN(C)C[C@@H]1Oc2ncc(C#CCOC)cc2C(=O)N([C@@H](C)CO)C[C@@H]1C	none (no result: SMARCA2 activ, HSF1 activator, HSF1 inh, Wnt bcat act, MITF act)
CC(C)CC#Cc1ccc2c(c1)O[C@@H](CN(C)C(=O)c1cccnc1)[C@@H](C)CN([C@H](C)CO)S2(=O)=O	none (no result: SMARCA2 activ, HSF1 activator, HSF1 inh, Wnt bcat act, MITF act)
N#C[C@@H]1[C@@H](c2ccc(-c3ccncc3)cc2)[C@@H](CO)N1C(=O)CN1CCOCC1	none (no result: SMARCA2 activ, HSF1 activator, HSF1 inh, Wnt bcat act, MITF act)
Fc1ccc(/C=N/NC2=Nc3cccc4cccc2c34)cc1	HSF1 activator inconclusive, Wnt bcat act 58 (no result: esBAF inh)
N#C/C(=C\c1ccc(N2CCOCC2)o1)c1ccccc1	esBAF inh 94, MITF act 87
COc1ccc(C#Cc2ccc(C3=CC(=O)CC(C)(C)C3=O)cc2)cc1	none (no result: HSF1 activator, HSF1 inh, MITF act)
COc1cccc(-c2cc(C(=O)N3CCOCC3)no2)c1	HSF1 activator 60.9
Cc1cc(O)c(-c2cc(C(=O)Nc3cccnc3)[nH]n2)cc1C	HSF1 activator 64, Wnt bcat act 40, MITF act 138
COCC1CCN(C(=O)c2ccc3oc(CCCc4ccccc4)nc3c2)C1 (centres undefined)	esBAF inh 46
C[C@H](CO)N1C[C@H](C)[C@@H](CN(C)Cc2cccc(C(=O)O)c2)Oc2ncc(C#CCN(C)C)cc2C1=O	none (no result: SMARCA2 activ, HSF1 activator, HSF1 inh, Wnt bcat act, MITF act)
